# Results: PubChem BioAssay (Tox21)
# Inconclusive results are not listed. Where a call stands in place of a potency, no number is given. The source made the active and inactive calls. Calls come from the whole dose curve; as a rule, active = well fitted cell-killing curve with a large enough effect in the repeat runs; inconclusive = weak or mixed curves; inactive = no such curve, though single readings can be large or run the other way.
# Assay: qHTS assay to identify small molecule antagonists of the androgen receptor (AR) signaling pathway - cell viability counter screen (AID 743033; note: nearly all actives have a fitted effect of over 45% in size)
# Conditions: AR-bla HEK293 viability, CellTiter-Glo luminescence, 16 h; series mostly up to 58.5 µM
row,Compound,Potency
1,Cc1cc(C)c(S(=O)(=O)O)cc1N=Nc1cc(S(=O)(=O)O)c2ccccc2c1O,inactive
2,CC(C)=CCCC(C)CC=O (stereo not given),inactive
3,CCOC(=O)C1=C(C)NC(C)=C(C(=O)OC)C1c1cccc([N+](=O)[O-])c1 (stereo not given),inactive
4,NC[C@H]1O[C@H](O[C@H]2[C@H](O)[C@@H](O[C@H]3O[C@H](CO)[C@@H](O)[C@H](N)[C@H]3O)[C@H](N)C[C@@H]2N)[C@H](O)[C@@H](O)[C@@H]1O,inactive
5,CCCCCCCC/C=C\CCCCCCCC(N)=O,inactive
6,CCOC(=S)SSC(=S)OCC,inactive
7,CCOc1cc(OCC)c(C(=O)CCC(=O)O)cc1OCC,inactive
8,Oc1ccc2c(c1)OCO2,inactive
9,CCCCCc1ccc(N)cc1,inactive
10,COc1ccc2[nH]c(S(=O)Cc3ncc(C)c(OC)c3C)nc2n1 (stereo not given),inactive
11,N#CCc1cccc(C(F)(F)F)c1,inactive
12,O=CNc1ccccc1,inactive
13,CC(=O)c1c(C)c([N+](=O)[O-])c(C(C)(C)C)c([N+](=O)[O-])c1C,inactive
14,N=C(N=C(N)N)N1CCOCC1,inactive
15,CN(C)CCCNCCCN,inactive
16,CCN(CC)CCNC(C(=O)OCCC(C)C)c1ccccc1 (stereo not given),inactive
17,CCC(C)N(C)C(=O)c1cc2ccccc2c(-c2ccccc2Cl)n1 (stereo not given),inactive
18,O=S1(=O)c2cccc3cccc(c23)N1CCCN1CCN(c2ccc(F)cc2)CC1,inactive
19,CCCCOC(=O)c1ccccc1C(=O)OCC(CC)CCCC (stereo not given),inactive
20,O=C(Cl)c1ccc([N+](=O)[O-])cc1,inactive
21,CNCC[C@@H](Oc1ccccc1C)c1ccccc1,inactive
22,c1ccc(CNCc2ccccc2)cc1,inactive
23,Cc1ccc(O)c([C@H](CCN(C(C)C)C(C)C)c2ccccc2)c1,inactive
24,CCN(CC)CCc1nc(-c2ccccc2)no1,inactive
25,CCCCOC(O)CC (stereo not given),inactive
26,CCN1CCC[C@H]1CNC(=O)c1c(OC)ccc(Br)c1OC,inactive
27,O=C(NN1CCCC1)NS(=O)(=O)c1ccc(Cl)cc1,inactive
28,CC1=CCC(C(C)C)C=C1 (stereo not given),inactive
29,Cc1cc(NC(=O)C(=O)O)cc(C)c1Oc1ccc(O)c2c1CCC2,inactive
30,CN1CCC(OC(c2ccccc2)c2ccccc2)CC1,inactive
